The source made the active and inactive calls.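 How the source made its calls: active means visually confirmed hit in the image check and inhibition above 20%; inconclusive means visually confirmed hit but inhibition not above 20%; inactive means no visual hit in the image check.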
Assay: inhibitors of E-selectin induction by TNFa, primary screen, imaging, HUVEC, immunofluorescence, MLSMR starter and 10KST1 sets (AID 487);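 on inhibition: signal is fraction of cell area covered by stained E-selectin grains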;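 on nuclei count: 100% = median nuclei count of all wells on the same plate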
Settings: HUVEC TNFalpha-induced E-selectin immunofluorescence imaging, at 2 µM; inhibition: stronger effect = higher value; nuclei count: measured here: cell number, toxicity

Row | SMILES | nuclei count [%] | inhibition
1 | CCOc1ccccc1-n1nnnc1SCC(=O)Nc1cc2oc3ccccc3c2cc1OC | 118 | -108% (inactive)
2 | COc1ccccc1C1/C(=C(/O)c2ccccc2)C(=O)C(=O)N1CC(C)C (stereo not given) | 124 | -43.1% (inactive)
3 | CCn1c(-c2cc(Br)ccc2O)n[nH]c1=S | 83.3 | -27.4% (inactive)
4 | Cc1cc(C(=O)Nc2sc3c(c2C#N)CCCCC3)cs1 | 100 | -7.5% (inactive)
5 | Cc1ccc(N2C(N)=NC(N)=NC23CCCC3)c(C)c1 | 122 | -26% (inactive)
6 | O=C1C2C3C=CC(C3)C2C(=O)N1Cc1ccccc1 (stereo not given) | 74.3 | 40.2% (inactive)
7 | CCCN(CCC)C(=O)C1CCN(c2cc(C)nc3c(-c4ccc(OC)c(OC)c4)c(C)nn23)CC1 | 124 | -68.7% (inactive)
8 | Cc1c[nH]c2cccc(OCC(O)CNC(C)(C)C)c12 (stereo not given) | 123 | -4.9% (inactive)
9 | O=C(NCCN1CCOCC1)c1ccc2c(c1)N(Cc1ccccc1F)C(=O)CS2 | 111 | -51.7% (inactive)
10 | O=C(NCc1ccc2c(c1)OCO2)c1ccc(NS(=O)(=O)c2ccc3c(c2)OCCO3)cc1 | 128 | -0.9% (inactive)
11 | CC(C)(C#N)Nn1cnnc1 | 110 | -1.2% (inactive)
12 | CC1=NC(Nc2nc(C)c3ccccc3n2)=NC(C)(C)C1 | 111 | -13% (inactive)
13 | O=C(CSCc1cccc(F)c1)N1CCN(c2ccccc2)CC1 | 123 | -66.2% (inactive)
14 | CC(=O)N1CCN(c2ccc(NC(=O)c3ccc(C(C)(C)C)cc3)cc2)CC1 | 135 | -186% (inactive)
15 | CC1(C)OC(=O)N(c2cccnc2)C1(C)O (stereo not given) | 104 | 41.8% (inactive)
16 | Cc1cc(=O)oc2cc(OCC(=O)OCC(=O)N3CCc4ccccc43)ccc12 | 103 | -44.9% (inactive)
17 | CC1CCCN(c2ccc(C(=O)NCc3cccs3)cn2)C1 (stereo not given) | 139 | -67.5% (inactive)
18 | CC(=O)c1c(OC(=O)c2ccco2)c2ccccc2n1C | 101 | -81.6% (inactive)
19 | Cc1cc(/C=N/n2cnnc2)c(C)n1-c1cccc(Cl)c1 | 46 | 40.1% (inactive)
20 | COc1ccc2ccccc2c1CN1CCCC(CO)C1 (stereo not given) | 97.2 | 53% (inactive)

Row | SMILES | nuclei count [%] | inhibition
21 | CCn1c(C(Cc2ccccc2)NC(=O)COC)nc2ccccc21 (stereo not given) | 110 | 14.1% (inactive)
22 | CC(C)OC(=O)C1C2C=CC3(CN(Cc4cccs4)C(=O)C13)O2 (stereo not given) | 111 | -92.4% (inactive)
23 | Cc1[nH]c(=O)[nH]c(=O)c1S(=O)(=O)N1CCCC(C(=O)NCc2ccco2)C1 (stereo not given) | 106 | -48.3% (inactive)
24 | COc1ccc(OC)c(C2CC(=O)NC(SC)=C2C#N)c1 (stereo not given) | 117 | -23.1% (inactive)
25 | COc1ccc(S(=O)(=O)NCc2ccc3c(c2)OCO3)cc1C(=O)O | 107 | -41.3% (inactive)
26 | CC(=O)Nc1ccccc1OCc1nnc(-c2cccs2)o1 | 104 | -266% (inactive)
27 | CCn1nnnc1SCC(=O)N1CCOCC1 | 122 | -0.6% (inactive)
28 | NC(=O)c1c(NC(=O)Cc2cccs2)sc2c1CCC2 | 150 | -43% (inactive)
29 | COC(=O)C(C#N)C(=C1C(=O)CC(C)(C)CC1=O)c1ccc(O)cc1 (stereo not given) | 109 | 15% (inactive)
30 | CCCCn1nnnc1NCc1cccs1 | 119 | -66.2% (inactive)
31 | CCOC(=O)N1CCC(n2c(SCC(=O)NCc3ccco3)nc3ccsc3c2=O)CC1 | 118 | -97.7% (inactive)
32 | CCC(=O)N1CCN(c2nc(-c3ccccc3)c3c(c2C#N)CCCC3)CC1 | 108 | -27.6% (inactive)
33 | c1nc(NCC2(N3CCOCC3)CCCCC2)c2ccsc2n1 | 87.7 | 20.6% (inactive)
34 | CC(C)(C)NC(=O)Cn1nnnc1-c1nonc1N | 120 | -94.7% (inactive)
35 | Nc1scc(-c2ccncc2)c1Cl | 107 | -2.4% (inactive)
36 | COc1cccc(-n2c(CNc3ccc(F)cc3)nnc2SCC(N)=O)c1 | 76.1 | -32.3% (inactive)
37 | COc1ccc(CCNc2oc(-c3ccccc3OC)nc2C#N)cc1 | 88.6 | -19.1% (inactive)
38 | CC1(C)CN=C(N2CCN(c3ncnc4sc5c(c34)CCCC5)CC2)S1 | 113 | -28.7% (inactive)
39 | CC(CN1CCCCC1)OC(=O)c1ccc2c(c1)OCO2 (stereo not given) | 103 | -45.9% (inactive)
40 | CC(C)CCN(C)C1CCN(S(=O)(=O)c2ccc(F)cc2)CC1 | 121 | -35.4% (inactive)
